Test results reported in PubChem BioAssay (NCI).
About 83,000 compounds went through this panel and 20% of them were active in at least one assay; those are over-represented in the sample as a whole.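 The endpoint reported here, percent growth, reads 100 for growth as untreated, 0 for no net growth and -100 for all cells dead.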 A number with no mark means an inactive call. Calls of active or inactive are those of the source. The calls were made as follows: active = growth percent below 10; inactive = the rest.

system: HOP-62 NSCLC; test: NCI-60 one-dose screen, 48 h (100 = growth as untreated, 0 = no growth, -100 = all killed); settings: 10 µM unless noted

Question: How did the growth turn out when `CCNC(=O)Oc1ccc(/C(=C(/CC)Cc2ccccc2)c2ccc(OCCN3CCCC3)cc2)cc1` was run?
Answer: 83.2%

Question: For `CC(=O)c1sc2sc(C(C)=O)c(C)c2c1C`, which growth is on record?
Answer: 80.3%

Question: For `CN1C(=O)/C(=C/c2ccc(C(=O)Nc3ncc(Cc4cccc(Cl)c4)s3)cc2)SC1=S`, which growth is on record?
Answer: 62.9%

Question: With `COc1ccc(C2=CC(c3cc(OC)c(OC)c(OC)c3)n3ncnc3N2)cc1` (stereo not drawn) as the compound, how does the growth read?
Answer: 9.09% (active)

Question: Which growth does the source give for `Cc1ccc(Cl)cc1NC(=O)c1sc2nc3c(cc2c1N)C(=O)CCC3` here?
Answer: 60.9%

Question: `COc1ccc(/C=C/C(c2cc(OC)c(OC)c(OC)c2)n2cncn2)cc1` (stereo not drawn) was tested. Which growth did it give?
Answer: 41.8%

Question: Which growth does the source give for `Cc1ncc(C(=O)Nc2ccc(CN3CCN(C)CC3)c(C(F)(F)F)c2)cc1C#Cc1cnc(N)c2ncccc12` here?
Answer: 20.6%

Question: Which growth does the source give for `Cc1ccc(C(=O)c2ccc(CC(=O)NN3C(=O)c4ccccc4C3=O)n2C)cc1` here?
Answer: 88.9%

Question: `CN(C)CCCC1(c2ccc(F)cc2)OCc2cc(-c3ccc4cc[nH]c4c3)ccc21` (stereo not drawn) was tested. Which growth did it give?
Answer: 74.9%

Question: Which growth does the source give for `O=C(/C=C/c1cccc(Cl)c1Cl)Nc1ncc(Cc2ccccc2Cl)s1` here?
Answer: 42.4%

Question: For `O=C(Nc1ccc(Cl)cc1)Oc1c(Cl)c(Cl)c(Cl)c(Cl)c1Cl`, which growth is on record?
Answer: 85.6%

Question: `CCCCNC(=O)c1cc([N+](=O)[O-])cc(C2CCCCC2)c1O` was tested. Which growth did it give?
Answer: 57.7%

Question: For `O=C1NC(=O)/C(=C/c2c(-c3ccccc3)nc3sc(COc4ccccc4)nn23)S1`, which growth is on record?
Answer: 102%

Question: How did the growth turn out when `COc1ccc2c(c1)c(/C(O)=C1\COC(=O)C1=O)cn2Cc1ccc(F)cc1` was run?
Answer: 112%

Question: Which growth does the source give for `CCN(CC)CCN1C(=O)c2cccc3c(/C=C/CN4C(=O)c5cccc6cccc(c56)C4=O)ccc(c23)C1=O` here?
Answer: 89.5%

Question: For `O=C(CCCCCCN1CC(=O)N2[C@H](c3ccc(Br)cc3)c3[nH]c4ccccc4c3C[C@@H]2C1=O)NO`, which growth is on record?
Answer: 52.2%

Question: Which growth does the source give for `NNCCc1ccc(NC(=O)CCCc2ccc(C(=O)Nc3ccccc3N)cc2)cc1` here?
Answer: 69.6%

Question: How did the growth turn out when `Cc1cccc[n+]1C1c2ccccc2-c2ccccc21` was run?
Answer: 70.5%

Question: For `CN(C)S(=O)(=O)Oc1ccc(-c2sc3cc(OS(=O)(=O)N(C)C)ccc3c2C(=O)c2ccc(OCCN3CCCCC3)cc2)cc1`, which growth is on record?
Answer: 49.8%

system: NCI-H460 lung; test: as above; settings: 10 µM unless noted

Question: With `C[C@@H]1O[C@@H](O[C@@H]2C[C@H](c3ccc4c(c3O)C(=O)C3=C(C4=O)[C@@]4(O)C(=O)C[C@](C)(O)C[C@@]4(O)C=C3)O[C@H](C)[C@H]2O)CC[C@@H]1O[C@H]1C[C@@H](O)[C@H](O)[C@@H](C)O1` as the compound, how does the growth read?
Answer: 105%

Question: How did the growth turn out when `CC(=O)OC(c1ccccc1)C1CCOC1=O` (stereo not drawn) was run?
Answer: 109%

Question: How did the growth turn out when `C=CCN1C(=O)c2cccc3c(N4CCOCC4)ccc(c23)C1=O` was run?
Answer: 8.52% (active)

Question: For `O=C(CCSc1nnc2n(Cc3ccccc3)c(=O)c3c4c(sc3n12)CCCC4)N1CCN(c2ccccc2)CC1`, which growth is on record?
Answer: 102%

Question: For `CC1=CCC(OC(=O)C(C)(C)CC(O)(C(C)O)C(O)C2(C)C=CC(Cc3ccc(C(C)C)cc3)(C(C)C)CC2)(C(C)C)CC1` (stereo not drawn), which growth is on record?
Answer: 103%

Question: For `c1ccc(CCNc2c3ccccc3nc3ccccc23)cc1`, which growth is on record?
Answer: 15.3%

Question: For `CCCCNc1nnc2n(Cc3ccccc3)c(=O)c3c4c(sc3n12)CCCC4`, which growth is on record?
Answer: 22.7%

Question: How did the growth turn out when `COc1ccc2cc(-c3ccnc4c(N=Nc5ccc(Cl)cc5)c(N)nn34)ccc2c1` was run?
Answer: 100%

Question: With `CCO/C=N/C1=C(C#N)C(c2ccc(F)cc2)c2sc3c(F)cccc3c2O1` (stereo not drawn) as the compound, how does the growth read?
Answer: 16.3%

Question: How did the growth turn out when `COc1cc2nc3sc(C(=O)Nc4ccc(C(=O)OC(C)C)cc4)c(C(=O)Nc4ccc(Cl)cc4C)n3c(=O)c2cc1OC` was run?
Answer: 22.7%

Question: With `O=C(c1c[nH]c2ccccc12)c1n[nH]c(=S)n1-c1cccc(Br)c1` as the compound, how does the growth read?
Answer: 75%

Question: `O=c1cc(-c2ccccc2)[nH]c2ncc(-c3ccc(F)cc3)n12` was tested. Which growth did it give?
Answer: 47.4%

Question: How did the growth turn out when `Clc1c(Cl)[n+](Cc2ccc3ccccc3c2)cn1Cc1ccc2ccccc2c1` was run?
Answer: 26.1%

Question: For `COc1ccc(/C=C/C(=O)c2cc(OC)c(OC)c(OC)c2)cc1OCC(=O)Nc1nc2ccc(OC(F)(F)F)cc2s1`, which growth is on record?
Answer: -22.9% (active)

Question: `COc1cccc(Nc2ncnc3cc(NC(=O)CCl)ccc23)c1` was tested. Which growth did it give?
Answer: -72.7% (active)

Question: For `COc1cc(/C=C/C(=O)c2ccc(-n3cc(CN4CCN(c5cc6c(cc5F)c(=O)c(C(=O)O)cn6C5CC5)CC4)nn3)cc2)ccc1O`, which growth is on record?
Answer: 66.7%

Question: `C=C(C)[C@@H]1CCC[C@]2(C(=O)O)CC[C@]3(C)[C@@H](CC[C@@H]4[C@@]5(C)C/C(=C/c6ccncc6)C(=O)C(C)(C)[C@@H]5CC[C@]43C)[C@@H]12` was tested. Which growth did it give?
Answer: 5.65% (active)

Question: Which growth does the source give for `O=C(N/N=C\c1cccc([N+](=O)[O-])c1)N/N=C/c1cccc([N+](=O)[O-])c1` here?
Answer: 107%

Question: How did the growth turn out when `O=C(Cn1nnc2ccccc21)N/N=C/c1c[nH]c2ccccc12` was run?
Answer: 21%

Question: With `Cn1cc(-c2csc(-c3c[nH]c4ccc(F)cc34)n2)c2ccnc(Cl)c21` as the compound, how does the growth read?
Answer: 36.7%

Question: Which growth does the source give for `CCNC(=O)Oc1ccc(/C(=C(/CC)Cc2ccccc2)c2ccc(OCCN3CCCC3)cc2)cc1` here?
Answer: 94.1%

Question: How did the growth turn out when `CC(=O)c1sc2sc(C(C)=O)c(C)c2c1C` was run?
Answer: 97.9%

Question: How did the growth turn out when `CN1C(=O)/C(=C/c2ccc(C(=O)Nc3ncc(Cc4cccc(Cl)c4)s3)cc2)SC1=S` was run?
Answer: 20.3%

Question: How did the growth turn out when `COc1ccc(C2=CC(c3cc(OC)c(OC)c(OC)c3)n3ncnc3N2)cc1` (stereo not drawn) was run?
Answer: 0.735% (active)

Question: For `Cc1ccc(Cl)cc1NC(=O)c1sc2nc3c(cc2c1N)C(=O)CCC3`, which growth is on record?
Answer: 28.1%

Question: `COc1ccc(/C=C/C(c2cc(OC)c(OC)c(OC)c2)n2cncn2)cc1` (stereo not drawn) was tested. Which growth did it give?
Answer: 22.1%

Question: With `Cc1ncc(C(=O)Nc2ccc(CN3CCN(C)CC3)c(C(F)(F)F)c2)cc1C#Cc1cnc(N)c2ncccc12` as the compound, how does the growth read?
Answer: 27.1%

Question: How did the growth turn out when `Cc1ccc(C(=O)c2ccc(CC(=O)NN3C(=O)c4ccccc4C3=O)n2C)cc1` was run?
Answer: 104%

Question: `CN(C)CCCC1(c2ccc(F)cc2)OCc2cc(-c3ccc4cc[nH]c4c3)ccc21` (stereo not drawn) was tested. Which growth did it give?
Answer: -10.5% (active)

Question: Which growth does the source give for `O=C(/C=C/c1cccc(Cl)c1Cl)Nc1ncc(Cc2ccccc2Cl)s1` here?
Answer: 33.9%

Question: Which growth does the source give for `O=C(Nc1ccc(Cl)cc1)Oc1c(Cl)c(Cl)c(Cl)c(Cl)c1Cl` here?
Answer: 101%

Question: With `CCCCNC(=O)c1cc([N+](=O)[O-])cc(C2CCCCC2)c1O` as the compound, how does the growth read?
Answer: 30%

Question: How did the growth turn out when `O=C1NC(=O)/C(=C/c2c(-c3ccccc3)nc3sc(COc4ccccc4)nn23)S1` was run?
Answer: 102%

Question: `COc1ccc2c(c1)c(/C(O)=C1\COC(=O)C1=O)cn2Cc1ccc(F)cc1` was tested. Which growth did it give?
Answer: 103%

Question: Which growth does the source give for `CCN(CC)CCN1C(=O)c2cccc3c(/C=C/CN4C(=O)c5cccc6cccc(c56)C4=O)ccc(c23)C1=O` here?
Answer: 98.7%

Question: Which growth does the source give for `O=C(CCCCCCN1CC(=O)N2[C@H](c3ccc(Br)cc3)c3[nH]c4ccccc4c3C[C@@H]2C1=O)NO` here?
Answer: 44.7%

Question: For `NNCCc1ccc(NC(=O)CCCc2ccc(C(=O)Nc3ccccc3N)cc2)cc1`, which growth is on record?
Answer: 66.3%

Question: How did the growth turn out when `Cc1cccc[n+]1C1c2ccccc2-c2ccccc21` was run?
Answer: 106%

Question: `CN(C)S(=O)(=O)Oc1ccc(-c2sc3cc(OS(=O)(=O)N(C)C)ccc3c2C(=O)c2ccc(OCCN3CCCCC3)cc2)cc1` was tested. Which growth did it give?
Answer: 32.2%
